This is part of a sample that, as a whole, favours compounds with a hit. Of some 83,000 tested, about 20% had one in any assay.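 In brief: 96-well plates, 48 h treatment, single concentration, percent growth endpoint.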 The source made the active and inactive calls. The calls were made as follows: active = growth percent below 10; inactive = the rest.
Key:
Test in all cases: NCI-60 one-dose screen, 48 h (100 = growth as untreated, 0 = no growth, -100 = all killed)
Conditions in all cases: 10 µM
SN12C renal = tested on: SN12C renal
UO-31 renal = tested on: UO-31 renal
TK-10 renal = tested on: TK-10 renal
ACHN renal = tested on: ACHN renal
CAKI-1 renal = tested on: CAKI-1 renal
A498 renal = tested on: A498 renal
CCRF-CEM leukemia = tested on: CCRF-CEM leukemia
MOLT-4 leukemia = tested on: MOLT-4 leukemia
SR leukemia = tested on: SR leukemia
RPMI-8226 leukemia = tested on: RPMI-8226 leukemia
OVCAR-8 ovarian = tested on: OVCAR-8 ovarian
OVCAR-5 ovarian = tested on: OVCAR-5 ovarian
OVCAR-4 ovarian = tested on: OVCAR-4 ovarian
SK-OV-3 ovarian = tested on: SK-OV-3 ovarian
IGROV1 ovarian = tested on: IGROV1 ovarian
OVCAR-3 ovarian = tested on: OVCAR-3 ovarian
HS 578T breast = tested on: HS 578T breast
NCI/ADR-RES ovarian = tested on: NCI/ADR-RES ovarian
T-47D breast = tested on: T-47D breast

Measured: growth

COc1cc(NC(=O)c2sc3nc4c(cc3c2N)C(O)CCC4)cc(OC)c1 (centres undefined)
inactive: SN12C renal 93.5% | UO-31 renal 85.1% | TK-10 renal 102% | ACHN renal 100% | CAKI-1 renal 90.4% | A498 renal 55.2% | CCRF-CEM leukemia 68.7% | MOLT-4 leukemia 63.1% | SR leukemia 16.8% | RPMI-8226 leukemia 88.2% | OVCAR-8 ovarian 97.5% | OVCAR-5 ovarian 100% | OVCAR-4 ovarian 96.6% | SK-OV-3 ovarian 97.4% | IGROV1 ovarian 85.7% | OVCAR-3 ovarian 95.3% | HS 578T breast 106% | NCI/ADR-RES ovarian 87.3% | T-47D breast 90.8%

O=C(Nc1ccccc1)Nc1cccc(-n2cc(-c3ccncc3)c(-c3ccc(O)c(Cl)c3)n2)c1
active: RPMI-8226 leukemia 9.53%
inactive: SN12C renal 59.1% | UO-31 renal 26.9% | TK-10 renal 88.8% | ACHN renal 43.1% | CAKI-1 renal 30.1% | A498 renal 82.5% | CCRF-CEM leukemia 29.9% | MOLT-4 leukemia 38.3% | SR leukemia 11.9% | OVCAR-8 ovarian 42.7% | OVCAR-5 ovarian 91.1% | OVCAR-4 ovarian 72.8% | SK-OV-3 ovarian 58.6% | IGROV1 ovarian 89.7% | OVCAR-3 ovarian 73.8% | HS 578T breast 40% | NCI/ADR-RES ovarian 83.2% | T-47D breast 44.6%

c1ccc(CP(Cc2ccccc2)c2ccccc2)cc1
inactive: SN12C renal 100% | UO-31 renal 73.8% | TK-10 renal 98.6% | ACHN renal 102% | CAKI-1 renal 92.3% | A498 renal 103% | CCRF-CEM leukemia 89.5% | MOLT-4 leukemia 92.5% | SR leukemia 82.3% | RPMI-8226 leukemia 92.7% | OVCAR-8 ovarian 94.8% | OVCAR-5 ovarian 102% | OVCAR-4 ovarian 113% | SK-OV-3 ovarian 100% | IGROV1 ovarian 78.6% | OVCAR-3 ovarian 112% | HS 578T breast 117% | NCI/ADR-RES ovarian 101% | T-47D breast 116%

COc1ccc(-c2nn(-c3cccc(NC(=O)Nc4ccccc4)c3)cc2-c2ccncc2)cc1Cl
inactive: SN12C renal 31.4% | TK-10 renal 28.1% | ACHN renal 34.8% | A498 renal 32.2% | CCRF-CEM leukemia 11.9% | OVCAR-5 ovarian 35.5% | OVCAR-4 ovarian 41.4% | SK-OV-3 ovarian 80.5% | IGROV1 ovarian 33.3% | OVCAR-3 ovarian 39.4% | HS 578T breast 31.9% | NCI/ADR-RES ovarian 22.4% | T-47D breast 30.9%
active: UO-31 renal -39.9% | CAKI-1 renal -7.47% | MOLT-4 leukemia -2.67% | SR leukemia -6.06% | RPMI-8226 leukemia -35.3% | OVCAR-8 ovarian 0.341%

COC(=O)C(C(C[N+](=O)[O-])c1ccccc1)=P(c1ccccc1)(c1ccccc1)c1ccccc1 (centres undefined)
active: RPMI-8226 leukemia -28.2%
inactive: SN12C renal 100% | UO-31 renal 73.1% | TK-10 renal 97.2% | ACHN renal 93.9% | CAKI-1 renal 84.3% | A498 renal 59.8% | CCRF-CEM leukemia 77.1% | MOLT-4 leukemia 90.3% | SR leukemia 14.6% | OVCAR-8 ovarian 93.4% | OVCAR-5 ovarian 96.5% | OVCAR-4 ovarian 98.3% | SK-OV-3 ovarian 95.7% | IGROV1 ovarian 66% | OVCAR-3 ovarian 89.5% | HS 578T breast 110% | NCI/ADR-RES ovarian 103% | T-47D breast 83.9%

CC(=O)O[C@]1(C)CC[C@H]2[C@H](CNCCc3ccc(Cl)cc3)C(=O)O[C@@H]2C2=C(C)C(=O)C[C@H]21
inactive: SN12C renal 94.2% | UO-31 renal 78.1% | TK-10 renal 97.7% | ACHN renal 96.2% | CAKI-1 renal 98.5% | A498 renal 86.9% | CCRF-CEM leukemia 83.6% | MOLT-4 leukemia 71% | SR leukemia 81.4% | RPMI-8226 leukemia 64.7% | OVCAR-8 ovarian 93.1% | OVCAR-5 ovarian 100% | OVCAR-4 ovarian 87.4% | SK-OV-3 ovarian 101% | IGROV1 ovarian 97.5% | OVCAR-3 ovarian 99.2% | HS 578T breast 150% | NCI/ADR-RES ovarian 109% | T-47D breast 92.3%

N=C(N)c1ccc(-c2ccc(-c3cccs3)o2)cc1
inactive: SN12C renal 54.5% | UO-31 renal 65.9% | TK-10 renal 96.5% | ACHN renal 62.7% | CAKI-1 renal 37.8% | A498 renal 33.5% | CCRF-CEM leukemia 19.9% | OVCAR-8 ovarian 60% | OVCAR-5 ovarian 70.3% | OVCAR-4 ovarian 41.6% | SK-OV-3 ovarian 79.4% | IGROV1 ovarian 67.5% | OVCAR-3 ovarian 71.7% | HS 578T breast 70.3% | NCI/ADR-RES ovarian 71.5% | T-47D breast 43.8%
active: MOLT-4 leukemia -2.16% | SR leukemia -24.5% | RPMI-8226 leukemia -25.4%

CSc1nn(-c2ccccc2)c2ncnc(Oc3ccc(C)cc3)c12
inactive: SN12C renal 88.8% | UO-31 renal 84.4% | TK-10 renal 94.2% | ACHN renal 76% | CAKI-1 renal 84.8% | A498 renal 67.8% | CCRF-CEM leukemia 90.5% | MOLT-4 leukemia 94.9% | SR leukemia 91.8% | RPMI-8226 leukemia 92.4% | OVCAR-8 ovarian 50.7% | OVCAR-5 ovarian 92.5% | SK-OV-3 ovarian 75.2% | IGROV1 ovarian 92.7% | OVCAR-3 ovarian 98.1% | HS 578T breast 85.9% | NCI/ADR-RES ovarian 93.4% | T-47D breast 83.4%
active: OVCAR-4 ovarian 9.15%

COc1ccc(-c2cc(/C=C/C(=O)c3cc(OC)c(OC)c(OC)c3)[nH]n2)cc1OC
inactive: OVCAR-5 ovarian 17.5% | SK-OV-3 ovarian 39.3% | HS 578T breast 71% | NCI/ADR-RES ovarian 12.3%
active: SN12C renal 8.28% | UO-31 renal -92.1% | TK-10 renal -33.2% | ACHN renal -61.9% | CAKI-1 renal 4.66% | A498 renal -2.03% | CCRF-CEM leukemia 4.09% | MOLT-4 leukemia 3.41% | SR leukemia 3.11% | RPMI-8226 leukemia -39.1% | OVCAR-8 ovarian -17.1% | OVCAR-4 ovarian -51.6% | IGROV1 ovarian -9.4% | OVCAR-3 ovarian -17.5% | T-47D breast -14%

Cc1c(Cl)cccc1NC(=O)c1sc2nc3c(cc2c1N)C(=O)CCC3
active: A498 renal -19% | CCRF-CEM leukemia 7.08% | MOLT-4 leukemia 6.7% | SR leukemia 2.96% | RPMI-8226 leukemia 5.08% | IGROV1 ovarian 9.61% | OVCAR-3 ovarian -40.1% | NCI/ADR-RES ovarian 2.57%
inactive: SN12C renal 30.8% | UO-31 renal 33.3% | TK-10 renal 74.3% | ACHN renal 39.4% | CAKI-1 renal 23.9% | OVCAR-8 ovarian 13.5% | OVCAR-5 ovarian 31.8% | OVCAR-4 ovarian 40.4% | SK-OV-3 ovarian 14.4% | HS 578T breast 17.1% | T-47D breast 54.5%

O=S(=O)(NCCCNc1nccc(-c2c(-c3ccc(F)cc3)nc3sccn23)n1)c1ccc2ccccc2c1
inactive: SN12C renal 49.2% | UO-31 renal 13.1% | TK-10 renal 35.4% | ACHN renal 39% | CAKI-1 renal 33.2% | A498 renal 62.4% | CCRF-CEM leukemia 28.3% | MOLT-4 leukemia 35% | SR leukemia 28.5% | RPMI-8226 leukemia 35.9% | OVCAR-8 ovarian 29.7% | OVCAR-5 ovarian 78.7% | OVCAR-4 ovarian 56.8% | SK-OV-3 ovarian 65.2% | IGROV1 ovarian 22.8% | OVCAR-3 ovarian 75.3% | HS 578T breast 71.1% | NCI/ADR-RES ovarian 42.5% | T-47D breast 17.4%

O=C(N/N=C/c1cc2ccccc2c2ccccc12)c1cc(O)c(O)c(O)c1
active: SR leukemia 9.56% | T-47D breast 2.62%
inactive: SN12C renal 69.8% | UO-31 renal 39.2% | TK-10 renal 69.2% | ACHN renal 47.2% | CAKI-1 renal 43.7% | A498 renal 106% | CCRF-CEM leukemia 11.3% | MOLT-4 leukemia 35.6% | RPMI-8226 leukemia 78.8% | OVCAR-8 ovarian 48.5% | OVCAR-5 ovarian 90.4% | OVCAR-4 ovarian 26.4% | SK-OV-3 ovarian 78.8% | IGROV1 ovarian 58.7% | OVCAR-3 ovarian 58% | HS 578T breast 75.4% | NCI/ADR-RES ovarian 81.4%

COc1ccc(-c2nc3sc(-c4ccccc4)c(-c4ccccc4)n3c2/C=C/C(=O)c2ccccn2)cc1
inactive: SN12C renal 86.6% | UO-31 renal 66% | TK-10 renal 90.7% | ACHN renal 66.2% | CAKI-1 renal 87.1% | A498 renal 96.1% | CCRF-CEM leukemia 52.4% | MOLT-4 leukemia 45.7% | SR leukemia 78.4% | RPMI-8226 leukemia 45.7% | OVCAR-8 ovarian 67.9% | OVCAR-5 ovarian 115% | OVCAR-4 ovarian 43.7% | SK-OV-3 ovarian 103% | IGROV1 ovarian 82.6% | OVCAR-3 ovarian 81.3% | HS 578T breast 80.6% | NCI/ADR-RES ovarian 85.9% | T-47D breast 63.9%

COc1ccc(-c2nn(-c3cccc(NC(=O)c4ccc(N5CCOCC5)c(C(F)(F)F)c4)c3)cc2-c2ccncc2)cc1Cl
inactive: SN12C renal 85.2% | UO-31 renal 40.9% | TK-10 renal 82.8% | ACHN renal 60.3% | CAKI-1 renal 47.9% | A498 renal 60% | CCRF-CEM leukemia 38.3% | MOLT-4 leukemia 42.1% | SR leukemia 27.2% | RPMI-8226 leukemia 14.6% | OVCAR-8 ovarian 55.3% | OVCAR-5 ovarian 73.1% | OVCAR-4 ovarian 92.3% | SK-OV-3 ovarian 83.5% | IGROV1 ovarian 94.3% | OVCAR-3 ovarian 83.3% | HS 578T breast 41.1% | NCI/ADR-RES ovarian 52.7% | T-47D breast 68.1%

Clc1ccc(Nc2ccnc(NCCNc3ccnc4cc(Cl)ccc34)n2)cc1
inactive: SN12C renal 48% | A498 renal 17.9% | OVCAR-8 ovarian 16.9% | OVCAR-5 ovarian 61.4% | OVCAR-4 ovarian 24.9% | SK-OV-3 ovarian 60% | OVCAR-3 ovarian 57.8% | NCI/ADR-RES ovarian 44.8%
active: UO-31 renal -26.3% | TK-10 renal -29.9% | ACHN renal -7.16% | CAKI-1 renal -7.16% | CCRF-CEM leukemia 1.25% | MOLT-4 leukemia -28% | SR leukemia -22.3% | RPMI-8226 leukemia -48.9% | IGROV1 ovarian -8.25% | HS 578T breast -25% | T-47D breast -60.2%

C#Cc1ccc(-n2c(/C=C/c3ccc4ccccc4n3)nc3ncccc3c2=O)cc1
inactive: HS 578T breast 11%
active: SN12C renal -15% | UO-31 renal -91.7% | TK-10 renal -44.4% | ACHN renal 2.7% | CAKI-1 renal -20.5% | A498 renal -69.1% | CCRF-CEM leukemia -15.1% | MOLT-4 leukemia -7.6% | SR leukemia -17.9% | RPMI-8226 leukemia -27.7% | OVCAR-8 ovarian -16.4% | OVCAR-5 ovarian -4.33% | OVCAR-4 ovarian -62.4% | SK-OV-3 ovarian 5.05% | IGROV1 ovarian -65.6% | OVCAR-3 ovarian -66.8% | NCI/ADR-RES ovarian -6.13% | T-47D breast -51.9%

Source: PubChem BioAssay (NCI)
